According to PubChem BioAssay AID1347056 (Sanford-Burnham Center for Chemical Genomics, 2019):
Hit rate of the full screen: of about 360,000 compounds, about 3,600 (1%) were called active.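 The calls were made as follows: active = compounds whose plate-normalised and pattern-corrected inhibition of the luciferase reporter signal at the single screening dose is 50% or more; inactive = the rest.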 The list comes from a sample in which actives are over-represented; it also holds similar structures and randomly drawn compounds.

Test: inhibitors of TROY-driven NF-kB signaling, primary screen, Q293 LMP1-TROYcd cells, NF-kB luciferase, uHTS (AID 1347056)
Details: Q293 LMP1-TROYcd NF-kB luciferase reporter, 4 h; at 10 µM; active compounds read high

Compound | inhibition
O=C(CSc1ncnc2scc(-c3ccccc3)c12)NCc1ccc2c(c1)OCO2 | 22.3% (inactive)
Nc1ccc(-n2nncc2-c2ccco2)cc1 | -12.6% (inactive)
Cc1cccc(NC(=O)Cn2cc(C(=O)c3ccco3)c3ccccc32)c1 | 8.41% (inactive)
CC(=O)Nc1ccc(S(=O)(=O)NC2Cc3ccccc3C2)cc1 | -3.14% (inactive)
Cc1ccc2c(C)c(C(=O)N3CCN(c4ccncc4)CC3)oc2c1C | 5.65% (inactive)
CCCc1cc(=O)[nH]c2nnc(SCC(=O)Nc3nnc(SCC)s3)n12 | -11.1% (inactive)
Cc1cc(C)cc(NC(=S)NCCc2c[nH]c3ccccc23)c1 | 1.03% (inactive)
CC(=O)Nc1ccc(/C(C)=N/NC(=O)CN(c2ccccc2Br)S(C)(=O)=O)cc1 | 8.85% (inactive)
O=C(Nn1c(SCc2ccc([N+](=O)[O-])cc2)nc2ccccc2c1=O)c1ccc(F)cc1 | 36.3% (inactive)
O=C(COC(=O)c1ccccn1)NNC(=O)c1ccc([N+](=O)[O-])cc1 | -4.92% (inactive)
O=[N+]([O-])/C(N=Nc1ccccc1)=N\Nc1ccccc1 | -1.58% (inactive)
C/C(CC(=O)NCc1ccc(Cl)cc1)=N\NC(=O)COc1ccc(C)cc1Br | -10.5% (inactive)
CC(C)CNc1ncnc2c1cnn2Cc1ccc(Cl)cc1 | -3.29% (inactive)
Cc1ccc2c(c1)N(CC(=O)N(Cc1ccccn1)Cc1ccco1)C(=O)C(C(C)C)O2 (stereo not given) | 4.87% (inactive)
Cc1ccc(C(=O)O/N=C(\N)c2ccccn2)cc1Cl | 72.9% (active)
O=C1CSC(=S)N1c1ccc(Cl)c(Cl)c1 | 33.2% (inactive)
CCOc1ccc(CCNC(=O)CCc2nnc3ccc(N4CCCC4)nn23)cc1OCC | 3.54% (inactive)
COc1ccc(C2C(C#N)=C(N)Oc3cc(N)ccc32)cc1OC (stereo not given) | -32.5% (inactive)

Compound | inhibition
COc1cc(/C=C(/NC(=O)c2ccc(Cl)cc2Cl)C(=O)O)cc(OC)c1OC | 18.8% (inactive)
C[C@H](CO)N1C[C@H](C)[C@H](CN(C)C(=O)Nc2ccc3c(c2)OCO3)Oc2ncc(Br)cc2C1=O | 6.4% (inactive)
COC(=O)c1scc(C)c1NC(=O)CSc1ccc(Cl)cc1 | -6.59% (inactive)
CCN(CCCNC(=O)C1CCN(S(=O)(=O)c2cnc[nH]2)CC1)c1ccccc1 | -0.34% (inactive)
O=c1c2c(nc3cc(-c4cccc(Cl)c4)[nH]n13)CCCC2 | 59.5% (active)
CC(NC(=O)COC(=O)c1ccc(Cl)cc1O)c1ccc(F)cc1 (stereo not given) | 4.75% (inactive)
COc1ccc(CN(C)C(=S)Nc2ccc(Cl)cc2Cl)cc1 | -7.98% (inactive)
CCCCCCc1cc2cc(-c3nnc(-c4ccccc4)o3)c(=O)oc2cc1O | 61.6% (active)
O=C(Nc1ccc2ccccc2c1)Nc1ccc2snnc2c1 | 69.7% (active)
Nc1nc(NCc2ccccc2)n(-c2ccccc2)n1 | 11.4% (inactive)
Cc1ccccc1OCC(=O)Nc1ccc(N2CCN(C(=O)C(C)C)CC2)c(Cl)c1 | 52.5% (active)
O=C(NCCN1CCOCC1)c1ccc(/C=C2\Sc3ccccc3N(Cc3ccc(F)cc3)C2=O)cc1 | 51% (active)
CC(C)CCNC(=O)c1ccc2c(Cl)c3c(nc2c1)CCC3 | 55.3% (active)
COc1ccc(Cl)cc1S(=O)(=O)Nc1cccc(C(=O)O)c1 | 1.76% (inactive)
CCCCCn1nnnc1C1c2ccccc2C(=O)N1Cc1ccco1 (stereo not given) | -7.23% (inactive)
COc1ccc(C(=O)O)cc1S(=O)(=O)NCc1cccnc1 | -5.43% (inactive)
COc1ccc(C2/C(=C(/O)c3ccccc3)C(=O)C(=O)N2c2ncccn2)cc1OC (stereo not given) | -2.92% (inactive)
